Source: PubChem BioAssay
Vaccinia mCherry = inhibitors of vaccinia virus infection (mCherry reporter signal); Potency, µM (doses to about 36.5 µM), inactives show top-dose activity change, negative = inhibition, most hits filed as inhibitors; 310,000 compounds, 0.63% hits; Vaccinia virus mCherry reporter infection, fluorescence; calls by dose curve; tested in A549 cells; further: potency means the concentration at half of the fitted maximal effect; nearly all actives have a fitted effect of over 35% in size
HCV inhibitor = blocks hepatitis C virus | Huh7.5.1 HCVcc-Cre infection, luciferase reporter, 44 h | Potency, µM (doses to about 41.8 µM), without a hit: at the top dose activity change, negative = inhibition, usual class: inhibitors | 340,000 compounds, 3.4% hits | AID 651820; further: potency means the concentration at half of the fitted maximal effect
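Whole-lifecycle infectious HCVcc-Cre system; cells 1,000/well, compound then virus (~0.5 moi) added 4 h after plating, 44 h culture. Luciferase read 15 sec following 15 min substrate incubation, room temp.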
FMDV antiviral = antivirals against foot and mouth disease virus. FMDV antiviral cell-based qHTS. Potency, µM (doses to about 57.9 µM), inactives show at the highest dose activity change, negative = inhibition, most hits filed as inhibitors. AID 1159524. 410,000 compounds, 1.2% hits; calls by dose curve; tested in HEK293T cells; further: read-out not given here; potency means the concentration at half of the fitted maximal effect; nearly all actives have a fitted effect of over 45% in size
HCMV antiviral = inhibitors of human cytomegalovirus; 410,000 compounds, 4.5% hits; HFF cells, HCMV-luciferase reporter, 72 h; hits give low values; activity change, negative = inhibition, % at 57.5 µM; AID 1259415; in the data active means activity change below about -60%; inconclusive means no clear call, values can overlap the other calls; inactive means above about -39%
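After 16 h attachment at 37C, HFF cells received test compound and HCMV-luciferase (1 PFU/cell); reporter luminescence read 72 h later, data normalized against buffer-only and known inhibitor Salinomycin.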
Vaccinia Venus = vaccinia inhibition (Venus reporter). Vaccinia virus Venus reporter expression, fluorescence. Potency, µM (highest dose often 36.5 µM), for inactives: top-dose activity change, negative = inhibition, usual class: inhibitors. AID 720580. 330,000 compounds, 0.46% hits; calls by dose curve; tested in A549 cells; further: potency means the concentration at half of the fitted maximal effect; nearly all actives have a fitted effect of over 30% in size
Sm TGR block = inhibitors of Schistosoma mansoni thioredoxin glutathione reductase; Potency, µM (series often up to 114 µM), for inactives: top-dose activity change, negative = inhibition, most hits filed as inhibitors; Q962Y6; purified TGR, DTNB reduction, TNB absorbance 405 nm; AID 485364; 360,000 compounds, 3% hits; further: potency means the concentration at half of the fitted maximal effect; nearly all actives have a fitted effect of over 60% in size
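TGR 20 nM + NADPH 100 uM (dispensed conc.), cpd preinc 15 min RT; start with NADPH (500 uM addition) then DTNB (15 mM addition). Kinetic TNB absorbance, 405 nm filter. Four-parameter Hill fit across titration.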
Numbers without * were called inactive; [ ] = dose if it differs, or a comment. Hits are enriched below; roughly 9.3% of the tested compounds scored in any of these assays. Unless noted, the call rests on the fitted dose curve; in most records, active means well fitted curve in the direction sought with a large enough effect; inconclusive means small, poorly fitted or top-dose-only effect, or another doubt; inactive means no such curve, though single readings can be large; an effect the other way counts as inactive or inconclusive. On the % scale 0 is the no-effect control and ±100 the full control effect.

Clc1cccc(N/N=C/c2ccc(N3CCOCC3)cc2)c1 was read as Vaccinia mCherry -8.6%, HCV inhibitor -27.7%, FMDV antiviral 28.1%, HCMV antiviral -27.5, Vaccinia Venus -7.0% and Sm TGR block -30.8%.
`Cc1cccc(CC2SC(N)=NC2=O)c1` (stereo not given) gave Vaccinia mCherry -10.0%, HCV inhibitor 6.8%, FMDV antiviral 17.0%, HCMV antiviral -35.2, Vaccinia Venus 0.6% and Sm TGR block -4.3%.
COc1cc2nc(N3CCN(C)CC3)nc(NC3CCN(Cc4ccccc4)CC3)c2cc1OC was read as Vaccinia mCherry -1.0% and Vaccinia Venus -27.2%.
`CN1C(=O)C2(OCC(COc3ccc(Cl)cc3)O2)c2ccccc21` (stereo not given) gave Vaccinia mCherry inactive, HCV inhibitor -23.2%, HCMV antiviral inconclusive, Vaccinia Venus -18.3% and Sm TGR block 1.1%.
`CCCCOc1cccc(C(=O)Nc2cc(NC(=O)c3ccco3)ccc2OC)c1` gave Vaccinia mCherry -2.8%, FMDV antiviral 0.0%, HCMV antiviral -104.1*, Vaccinia Venus -6.4% and Sm TGR block -0.2%.
C[C@H](NC(=O)c1nc[nH]c1C(=O)NCc1ccc(CNC(=O)OC(C)(C)C)cc1)c1ccccc1 was read as Vaccinia mCherry inconclusive, HCV inhibitor 7.08µM*, FMDV antiviral 31.6µM*, HCMV antiviral -14.0, Vaccinia Venus inconclusive and Sm TGR block 1.2%.
`CN1CCN(c2ccc(-c3ccnn3C(=O)Nc3ccccc3)cc2)CC1` gave Vaccinia mCherry -2.4%, HCV inhibitor 20.2%, FMDV antiviral -1.8%, HCMV antiviral 1.3 and Vaccinia Venus 0.8%.
For C(=C\c1ccco1)/C=N/n1cnnc1 the results were Vaccinia mCherry -10.4%, HCV inhibitor 12.2%, FMDV antiviral 11.6%, HCMV antiviral 69.6, Vaccinia Venus 0.8% and Sm TGR block 28.2µM*.
`CN(Cc1nc(-c2cnccn2)no1)C1CC(C)(C)NC(C)(C)C1` gave Vaccinia mCherry -7.1%, HCV inhibitor 20.4%, FMDV antiviral 16.7%, HCMV antiviral 23.7, Vaccinia Venus -5.7% and Sm TGR block -9.4%.
`CCOC(=O)c1c(NC(=O)CSc2nnc(C)c(=O)[nH]2)sc(C)c1-c1ccc(C)cc1` gave Vaccinia mCherry -8.5%, HCV inhibitor -10.2%, FMDV antiviral -7.9%, HCMV antiviral -37.6, Vaccinia Venus -20.6% and Sm TGR block 8.7%.
`CC1(C(=O)NS(=O)(=O)c2cccc(F)c2)CCN1C(=O)CCc1ccccc1` (stereo not given) gave Vaccinia mCherry 37.3%, FMDV antiviral 1.7%, HCMV antiviral 1.5 and Vaccinia Venus 5.7%.
COc1cccc(/C=C/C(=O)OCC(=O)c2c[nH]c3ccccc23)c1OC was read as Vaccinia mCherry -13.9%, HCV inhibitor inconclusive, FMDV antiviral 25.1µM*, HCMV antiviral -17.2, Vaccinia Venus -9.8% and Sm TGR block -0.3%.
Screening CCN(CC)C(=O)c1sc(NC(=O)C(Sc2ccccc2)c2ccccc2)c(C(=O)OC(C)C)c1C (stereo not given) returned HCV inhibitor 10µM*, FMDV antiviral 0.0%, HCMV antiviral -2.9, Vaccinia Venus inconclusive and Sm TGR block -3.6%.
`O=C(Nc1ccccc1)c1nnsc1S(=O)c1ccc(Cl)cc1` (stereo not given) gave HCV inhibitor 0.5%, FMDV antiviral -16.4%, HCMV antiviral -103.7*, Vaccinia Venus inconclusive and Sm TGR block 0.1µM*.
O=C(CSc1ncnc2c1oc1ccccc12)N1CCN(c2ccccc2)CC1 was read as HCV inhibitor -23.4%, FMDV antiviral 0.2% and HCMV antiviral 36.9.
`COc1cc(/C=C(\C#N)c2nc3ccccc3[nH]2)c([N+](=O)[O-])cc1OCc1ccccc1` gave HCV inhibitor 7.08µM*, FMDV antiviral -24.3%, HCMV antiviral inconclusive, Vaccinia Venus -12.2% and Sm TGR block 11.2%.
`CCN(CC)CCNC(=O)CCc1c(C)nc2c(c(C)nn2-c2ccc(C)c(C)c2)c1C` gave HCV inhibitor 7.08µM*, FMDV antiviral -17.4%, HCMV antiviral -98.0* and Sm TGR block -1.1%.
For CCOC(=O)C1CCCN(C(=O)c2cc(S(=O)(=O)Nc3ccccc3OC)ccc2C)C1 (stereo not given) the results were Vaccinia mCherry inactive, HCV inhibitor 10µM*, FMDV antiviral 21.7%, HCMV antiviral 0.0, Vaccinia Venus -17.6% and Sm TGR block -2.6%.
For COc1ccc(S(=O)(=O)Cc2ccc(C(=O)N3CCCC3)o2)cc1 the results were Vaccinia mCherry 4.5%, HCV inhibitor -10.4%, FMDV antiviral 0.0%, HCMV antiviral -7.4, Vaccinia Venus -2.7% and Sm TGR block 44.7µM*.
Screening CCN(CC)C(=O)CNc1ccc(C(F)(F)F)cc1[N+](=O)[O-] returned Vaccinia mCherry -21.4%, HCV inhibitor -19.5%, FMDV antiviral -10.1%, HCMV antiviral 74.5, Vaccinia Venus -14.7% and Sm TGR block -7.2%.
For COc1cc(NS(=O)(=O)c2ccc(OC)c(C)c2C)c(OC)cc1Cl the results were Vaccinia mCherry inconclusive, HCV inhibitor 10µM*, FMDV antiviral -16.7%, HCMV antiviral inconclusive, Vaccinia Venus inconclusive and Sm TGR block 5.6%.
For COc1ccc(-c2csc(Nc3ccc(Oc4ccccc4)cc3)n2)cc1 the results were Vaccinia mCherry 12.9%, FMDV antiviral inconclusive, HCMV antiviral -64.7* and Vaccinia Venus -14.2%.
CC1=C(c2ccc(Cl)cc2)S(=O)(=O)NC1=NCCCN1CCN(c2cc(C)ccc2C)CC1 was read as Vaccinia mCherry 10µM*, FMDV antiviral inconclusive, HCMV antiviral -99.9*, Vaccinia Venus 11.2µM* and Sm TGR block -1.3%.
For O=C(Nc1ccccc1C(=O)N1CCOCC1)c1cccnc1 the results were Vaccinia mCherry -4.1%, HCV inhibitor -11.3%, HCMV antiviral -6.3, Vaccinia Venus 7.2% and Sm TGR block 0.5%.
`CCOC(=O)c1ccccc1NS(=O)(=O)c1ccc(S(=O)(=O)N2CCCC2)cc1` gave Vaccinia mCherry -10.4%, HCV inhibitor inconclusive, HCMV antiviral -7.0, Vaccinia Venus 0.0% and Sm TGR block 31.5%.
`COc1ccc(S(=O)(=O)N2CCN(Cc3cc(OC)c(O)c(OC)c3)CC2)cc1` gave HCV inhibitor 10.3%, FMDV antiviral -15.1%, HCMV antiviral 66.4 and Sm TGR block 3.55µM*.
For COc1ccc(CCNC(=O)C(=O)NCC2OCCN2S(=O)(=O)c2ccc(Cl)cc2)cc1 (stereo not given) the results were Vaccinia mCherry inconclusive, HCV inhibitor 11.2µM*, FMDV antiviral inconclusive, HCMV antiviral -5.4, Vaccinia Venus -22.1% and Sm TGR block -22.4%.
Screening Cc1sc2ccccc2[n+]1CCC(C)S(=O)(=O)[O-] (stereo not given) returned Vaccinia mCherry inactive[1.46 µM], HCV inhibitor 8.9%, FMDV antiviral 2.7%, HCMV antiviral 7.9, Vaccinia Venus -10.6% and Sm TGR block 2µM*.
